Active and inactive are the calls of the source.

For experiment [1], the system named is Plasmodium falciparum Sir2 (PF13_0152, Sir2A). Put plainly: Plasmodium falciparum Sir2A binding compounds – biochemical, small-molecule microarray, 635 nm fluorescence, primary screen (AID 1098).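 Further: score merges spot fluorescence intensity with its signal-to-noise ratio.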 Particulars: fluorescence 635 nm, higher = more signal.
Experiment [2] in a line: probe aDKK1 binding to arrayed compounds – biochemical, biotinylated probe, 635/667 nm fluorescence, primary screen (AID 1099).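 Further: score merges 667nm spot fluorescence with signal to noise across triplicate slides.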 Particulars: small-molecule microarray, higher = more signal.
A short description of experiment [3]: probe aCHRDL2 binding to arrayed compounds – biochemical, biotinylated probe, 635/667 nm fluorescence, primary screen (AID 1100). The following applies: small-molecule microarray, higher = more signal.
A short description of experiment [4]: change in splice reporter luminescence, either direction, cell-based, HEK293, spliceosome inhibition project, primary screen (AID 1101).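 Further: HEK293 cells carrying a splicing-competent luciferase reporter gene; test concentration not given here.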 The following applies: HEK293 splicing luciferase reporter, 24 h, higher = more signal, called active from +8 up or from −8 down.
Experiment [5] has as its target Fibroblast growth factor 10 (Homo sapiens) (UniProt O15520). Kind of experiment: compounds binding fibroblast growth factor 10 – biochemical, small-molecule microarray, 635 nm fluorescence, primary screen (AID 1102). Particulars: FGF10 binding, fluorescence 635 nm, higher = more signal.
Experiment [6] deals with glycogen synthase kinase-3 (GSK3A per assay name; protocol says GSK3B). Kind of experiment: compounds binding glycogen synthase kinase-3 – biochemical, small-molecule microarray, 635 nm fluorescence, GSK3A, primary screen (AID 1103). Further: the record names both GSK3A and GSK3B. Particulars: fluorescence 635 nm, higher = more signal.
In experiment [7] the target is Epidermal growth factor receptor (Homo sapiens) (UniProt P00533). Kind of experiment: compounds binding epidermal growth factor receptor – biochemical, small-molecule microarray, 635 nm fluorescence, primary screen (AID 1104).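 Further: score merges 667 nm emission intensity with spot signal to noise over triplicate slides.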 The following applies: EGFR binding, higher = more signal.
Chain of Epidermal growth factor receptor (Homo sapiens) (P00533 whole entry, looked up): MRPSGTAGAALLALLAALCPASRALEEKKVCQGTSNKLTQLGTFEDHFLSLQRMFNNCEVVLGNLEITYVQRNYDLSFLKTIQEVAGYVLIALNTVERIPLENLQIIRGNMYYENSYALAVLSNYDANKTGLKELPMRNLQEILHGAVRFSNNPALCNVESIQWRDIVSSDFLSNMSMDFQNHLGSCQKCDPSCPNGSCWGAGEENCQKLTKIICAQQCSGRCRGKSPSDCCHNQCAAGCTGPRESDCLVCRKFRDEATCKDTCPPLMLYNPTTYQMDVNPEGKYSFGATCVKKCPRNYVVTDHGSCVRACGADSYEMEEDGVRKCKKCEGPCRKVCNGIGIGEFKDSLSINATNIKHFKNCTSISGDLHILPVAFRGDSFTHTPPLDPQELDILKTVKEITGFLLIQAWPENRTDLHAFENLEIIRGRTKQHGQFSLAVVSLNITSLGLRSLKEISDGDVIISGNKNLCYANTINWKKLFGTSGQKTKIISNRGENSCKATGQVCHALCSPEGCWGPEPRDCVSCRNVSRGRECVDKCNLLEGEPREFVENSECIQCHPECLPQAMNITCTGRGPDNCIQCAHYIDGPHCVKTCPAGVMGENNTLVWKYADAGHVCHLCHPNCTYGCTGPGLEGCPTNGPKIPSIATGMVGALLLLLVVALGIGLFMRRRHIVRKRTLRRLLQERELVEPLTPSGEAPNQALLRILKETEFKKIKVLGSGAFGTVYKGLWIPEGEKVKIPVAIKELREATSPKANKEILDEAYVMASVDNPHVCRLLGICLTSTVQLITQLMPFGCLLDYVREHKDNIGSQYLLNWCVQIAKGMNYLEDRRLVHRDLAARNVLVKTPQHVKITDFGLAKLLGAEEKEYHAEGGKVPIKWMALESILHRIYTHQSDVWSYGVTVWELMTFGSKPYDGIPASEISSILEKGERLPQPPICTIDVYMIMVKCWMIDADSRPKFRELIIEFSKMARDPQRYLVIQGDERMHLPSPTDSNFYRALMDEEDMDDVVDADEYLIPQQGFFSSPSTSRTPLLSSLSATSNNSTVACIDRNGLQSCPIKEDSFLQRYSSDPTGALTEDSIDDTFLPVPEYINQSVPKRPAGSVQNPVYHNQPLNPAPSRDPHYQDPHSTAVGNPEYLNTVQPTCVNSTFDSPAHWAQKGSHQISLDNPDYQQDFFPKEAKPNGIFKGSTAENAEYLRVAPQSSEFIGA
Experiment [8] deals with Follistatin-related protein 3 (Homo sapiens) (UniProt O95633). Put plainly: compounds binding follistatin-related protein 3 – biochemical, small-molecule microarray, 635 nm fluorescence, primary screen (AID 1105).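 Further: score merges emission near 667 nm and signal to noise per printed spot across three slides.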 Particulars: FSTL3 binding, higher = more signal.
Chain of Follistatin-related protein 3 (Homo sapiens) (O95633 whole entry, looked up): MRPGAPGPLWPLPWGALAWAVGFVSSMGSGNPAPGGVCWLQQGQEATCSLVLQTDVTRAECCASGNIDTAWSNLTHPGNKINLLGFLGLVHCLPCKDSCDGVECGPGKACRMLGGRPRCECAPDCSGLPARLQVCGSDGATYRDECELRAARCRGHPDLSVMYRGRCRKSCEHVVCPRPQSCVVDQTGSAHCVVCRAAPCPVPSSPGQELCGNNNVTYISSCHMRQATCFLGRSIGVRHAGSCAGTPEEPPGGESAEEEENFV
For experiment [9], the target named is Dickkopf-related protein 1 (Homo sapiens) (UniProt O94907). Put plainly: small molecules binding DKK1 protein – biochemical, small-molecule microarray, 635 nm fluorescence scan, primary screen (AID 1106).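 Further: score merges emission near 667 nm with signal to noise over three replicate slides.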 Particulars: higher = more signal.
Chain of Dickkopf-related protein 1 (Homo sapiens) (O94907 whole entry, looked up): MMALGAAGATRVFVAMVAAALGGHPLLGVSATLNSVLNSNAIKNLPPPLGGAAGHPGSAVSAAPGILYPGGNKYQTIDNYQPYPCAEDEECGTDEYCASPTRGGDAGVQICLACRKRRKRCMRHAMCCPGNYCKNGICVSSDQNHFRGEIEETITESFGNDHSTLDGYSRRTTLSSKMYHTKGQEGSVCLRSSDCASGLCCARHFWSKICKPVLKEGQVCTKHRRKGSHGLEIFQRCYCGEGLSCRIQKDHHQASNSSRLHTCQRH
For experiment [10], the system named is Inhibin beta A chain (activin A). Kind of experiment: small molecules binding activin A – biochemical, small-molecule microarray, 635 nm fluorescence scan, primary screen (AID 1107).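 Further: mouse activin A protein probed at 4.33 µg/mL on printed slides; score merges bound-protein fluorescence near 667 nm with spot signal-to-noise.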 Particulars: INHBA, higher = more signal.
In experiment [11] the test system is Human papillomavirus type 1a protein E7 (residues 44-93). Put plainly: small molecules binding HPV E7 44-93 – biochemical, small-molecule microarray, residues 44-93, 635 nm fluorescence, primary screen (AID 1108).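 Further: E7 fragment applied at 1 µg/mL in TBST for 1 h at 4 C; score combines spot fluorescence with its signal to noise ratio.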 Particulars: fluorescence 635 nm, higher = more signal.
A short description of experiment [12]: hepatitis C replication reporter changes, two-sided – Huh7 cells, luciferase reporter, HCV replication inhibitor project, primary screen (AID 1109).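 Further: huh7 hepatoma cells harbouring a luciferase neomycin HCV replicon reporter; luciferase luminescence as measure of HCV replicon replication; test concentration not given here.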 Particulars: Huh7 HCV replicon luciferase reporter, 48 h; higher = more signal.
For experiment [13], the target named is Left-right determination factor 2 (Homo sapiens) (UniProt O00292). Put plainly: small molecules binding LEFTY2 protein – biochemical, small-molecule microarray, 635 nm fluorescence scan, primary screen (AID 1110). Particulars: higher = more signal.
Chain of Left-right determination factor 2 (Homo sapiens) (O00292 whole entry, looked up): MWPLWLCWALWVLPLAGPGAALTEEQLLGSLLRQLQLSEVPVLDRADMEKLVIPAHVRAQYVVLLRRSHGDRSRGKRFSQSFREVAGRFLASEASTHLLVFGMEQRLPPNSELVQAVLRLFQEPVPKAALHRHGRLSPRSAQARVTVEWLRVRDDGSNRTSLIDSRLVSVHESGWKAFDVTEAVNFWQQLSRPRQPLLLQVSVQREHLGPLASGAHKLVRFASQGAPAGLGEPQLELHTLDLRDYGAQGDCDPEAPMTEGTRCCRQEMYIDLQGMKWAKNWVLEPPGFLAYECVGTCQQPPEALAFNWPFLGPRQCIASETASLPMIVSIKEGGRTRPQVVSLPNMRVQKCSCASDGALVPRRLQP
Experiment [14] concerns the target Calmodulin-1 (Homo sapiens) (UniProt P0DP23). Kind of experiment: small molecules binding calmodulin-1 with EGTA – biochemical, small-molecule microarray, Cy5-labelled CALM1, profiling panel (AID 1111).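 Further: labelled calmodulin applied in Tris saline Tween buffer holding calcium plus EGTA and DTT.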 Particulars: Cy5-CALM1 binding fluorescence, higher = more signal.
Experiment [15] shares this target. Put plainly: small molecules binding Ca-loaded calmodulin-1 – biochemical, small-molecule microarray, Cy5-labelled CALM1, plus calcium, artefact control for SMM control-protein annotation, profiling panel (AID 1112).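 Further: score merges spot fluorescence with signal to noise from triplicate slides.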 The following applies: Cy5-CALM1 binding fluorescence, higher = more signal.
Experiment [16] can be described thus: probe aWnt5a binding to arrayed compounds – biochemical, biotinylated probe, 635/667 nm fluorescence, primary screen (AID 1113).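 Further: score merges 667 nm fluorescence intensity with signal-to-noise per printed feature.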 The following applies: small-molecule microarray, higher = more signal.
Experiment [17] is described as follows: probe aShh binding to arrayed compounds – biochemical, biotinylated probe, 635/667 nm fluorescence, primary screen (AID 1114).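 Further: probe is biotin-labelled aShh protein from a stem cell growth factor screen; measures binding of labelled protein to compounds printed on the slide; score merges feature fluorescence at 667 nm with signal-to-noise.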 Particulars: small-molecule microarray, higher = more signal.
Experiment [18] can be described thus: probe aNog binding to arrayed compounds – biochemical, biotinylated probe, 635/667 nm fluorescence, primary screen (AID 1115).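 Further: probe is biotinylated aNog protein used at 0.15 µg/mL for 1 h at 4 C; z-score combines 667 nm fluorescence of each spot with its signal to noise.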 The following applies: small-molecule microarray, higher = more signal.
The target in experiment [19] is Torsin-1A-interacting protein 1 (Homo sapiens) (UniProt Q5JTV8). Kind of experiment: compound microarray binding of lysate hLAP1 – cell lysate, small-molecule microarray, COS7 lysate, 635/667 nm fluorescence, primary screen (AID 1116). Particulars: 635 nm fluorescence, higher = more signal.
Chain of Torsin-1A-interacting protein 1 (Homo sapiens) (Q5JTV8 whole entry, looked up): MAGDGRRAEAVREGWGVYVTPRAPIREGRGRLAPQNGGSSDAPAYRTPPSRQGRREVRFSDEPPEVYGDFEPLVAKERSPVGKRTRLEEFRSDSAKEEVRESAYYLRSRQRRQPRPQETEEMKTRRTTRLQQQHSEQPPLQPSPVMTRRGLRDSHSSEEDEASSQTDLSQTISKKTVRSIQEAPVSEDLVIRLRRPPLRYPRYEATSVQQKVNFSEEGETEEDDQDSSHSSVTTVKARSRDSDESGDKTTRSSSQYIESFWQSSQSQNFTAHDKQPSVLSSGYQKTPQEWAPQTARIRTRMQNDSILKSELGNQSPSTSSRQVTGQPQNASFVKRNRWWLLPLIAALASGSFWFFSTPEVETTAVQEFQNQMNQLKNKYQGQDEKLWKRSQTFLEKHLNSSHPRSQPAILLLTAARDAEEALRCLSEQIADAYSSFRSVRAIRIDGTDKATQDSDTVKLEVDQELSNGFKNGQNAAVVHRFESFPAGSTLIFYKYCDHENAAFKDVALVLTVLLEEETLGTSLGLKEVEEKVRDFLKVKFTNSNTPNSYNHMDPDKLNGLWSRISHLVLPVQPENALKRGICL
For experiment [20], the target named is Alpha-bungarotoxin (Bungarus multicinctus) (UniProt P60615). Put plainly: compounds binding labelled alpha-BTX control protein – biochemical, small-molecule microarray, Alexa647 label, 635/667 nm fluorescence, artefact control for SMM control protein annotation, profiling panel (AID 1117). The following applies: alpha-BTX-A647 binding fluorescence, higher = more signal.
Chain of Alpha-bungarotoxin (Bungarus multicinctus) (P60615 whole entry, looked up): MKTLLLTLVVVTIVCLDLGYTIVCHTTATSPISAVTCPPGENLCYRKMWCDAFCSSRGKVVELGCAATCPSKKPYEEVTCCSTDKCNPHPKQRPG

Chain of Fibroblast growth factor 10 (Homo sapiens) (O15520 whole entry, looked up): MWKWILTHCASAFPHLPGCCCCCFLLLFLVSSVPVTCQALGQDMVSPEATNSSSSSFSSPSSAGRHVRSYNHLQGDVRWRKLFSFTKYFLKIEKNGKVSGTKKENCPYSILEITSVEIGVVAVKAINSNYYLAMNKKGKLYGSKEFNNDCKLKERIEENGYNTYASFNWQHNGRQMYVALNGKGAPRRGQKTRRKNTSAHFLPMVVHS

For `C=CCC(OC(C)=O)[C@@H]1[C@@H](N(Cc2ccc(-c3ccccc3)cc2)C(=O)Cc2ccc(F)cc2)c2cc(OCCCO)ccc2N1C(=O)Cc1ccc2ccccc2c1` (stereo not given in full), the composite z-score was -0.261 in experiment [1]; -0.0697 in [2]; 0.652 in [3]; -0.13 in [5]; -0.199 in experiment [6]; -0.113 in [7]. The composite z-score is -0.507 in experiment [8]; -0.117 in [9]; 1.3 in experiment [10]; -0.333 in experiment [11]; 0.0808 in experiment [13]; 1.07 in experiment [14]. The composite z-score was 0.743 in experiment [15]; 0.0495 in experiment [16]; -0.153 in [17]; 0.0335 in [18]; 0.542 in [19]; -0.0297 in experiment [20]. The z-score in experiment [4] is -0.681 (inactive); in experiment [12], 0.482.

For `O=C1OCCC/C=C\[C@H]2OC34C=CCN(c5ccc6ccccc6c5)C(=O)[C@H]3N(CCCO)C(=O)[C@@H]4C12` (stereo not given in full), the composite z-score in experiment [1] was 0.548; in experiment [2], -0.326; in experiment [3], 0.445; in [5], -0.365; in experiment [6], -0.216; in experiment [7] it was -0.315. The composite z-score in experiment [8] is -0.451; in experiment [9], -1.31; in experiment [10] it was 0.479; in experiment [11], -0.148; in experiment [13], -0.548; in experiment [14] it was -0.371. Also, the composite z-score in experiment [15] was 0.0048; in experiment [16] it was -0.124; in experiment [17] it was 0.184; in experiment [18] it was 0.0014; in [19] it was -0.387; in experiment [20], -0.766. In addition, the values for the z-score in experiment [4] and in experiment [12] were 0.752 (inactive) and -0.0935, respectively.

On to `CN(C)C(=O)[C@@]1(Cc2ccccc2)COC(c2ccc(OCCCO)cc2)=N1`, for which the composite z-score in [1] is 0.429; in experiment [2] it was -0.246; in [3], -0.0283; in experiment [5] it was -0.304; in experiment [6], 0.792; in experiment [7] it was 0.197. Besides, the composite z-score in experiment [8] is -0.718; in [9] it was -0.59; in experiment [10] it was -0.512; in experiment [11] it was -0.112; in experiment [13], -0.906; in experiment [14], 0.153. In addition, the composite z-score in experiment [15] is 0.369; in experiment [16] it was -0.319; in [17], 0.0526; in experiment [18] it was -0.646; in [19] it was 2; in experiment [20], -0.579. Besides, the z-score in [4] was -0.781 (inactive); in [12], -1.4.

For the compound `COCCOC(=O)N1C(=O)[C@@]2(c3cc(C#CCCO)ccc31)[C@H](C(=O)N1CCCCCCC1)[C@H]1C(=O)O[C@H](c3ccccc3)[C@H](c3ccccc3)N1[C@@H]2c1ccccc1OCCO`, the composite z-score in [1] stood at 1.24; in experiment [2], 2.67; in experiment [3], 1.6; in experiment [5], 0.663; in [6], 1.35; in experiment [7] it was 1.31. Besides, the composite z-score in [8] worked out at 1.58; in experiment [9], 1.43; in experiment [10] it was 1.86; in experiment [11], 1.4; in experiment [13], 1.18; in experiment [14], 2.73. For the same compound, the composite z-score was found to be 1.5 in experiment [15]; 0.993 in experiment [16]; 2.38 in experiment [17]; 2.99 in experiment [18]; 3.19 in experiment [19]; 1.85 in experiment [20]. The z-score is -0.0434 (inactive) in experiment [4] and -1.79 in experiment [12].

For `O=C(N1CCOCC1)[C@@]1(CCS(=O)(=O)c2ccccc2)N=C(c2ccc(OCCCO)cc2)O[C@H]1c1ccccc1`, the composite z-score in experiment [1] is 1.64; in experiment [2] it was 1.42; in experiment [3] it was 1.33; in experiment [5] it was 0.646; in [6], 1.22; in experiment [7], -0.412. The composite z-score is 0.424 in experiment [8]; -0.383 in [9]; 0.382 in [10]; 1.1 in experiment [11]; -0.563 in experiment [13]; 2.58 in experiment [14]. In addition, the composite z-score in [15] was 1.33; in [16], -0.0084; in experiment [17] it was -0.0441; in experiment [18], -0.273; in [19] it was 1.85; in [20] it was 2.84. The z-score was 2.21 (inactive) in experiment [4] and -0.892 in experiment [12].
